We go through 2 compounds from PubChem BioAssay AID504819 (NMMLSC, 2011).

The experiment is described as follows: fluorescence quenching of FAM-labeled RNA aptamer, dose response, artefact control for GRK2 aptamer inhibitor project, biochemical, flow cytometry, cherry pick 2 (AID 504819). Particulars: Streptavidin beads, hits give high values. On the technique in general: In flow cytometry, cells or beads pass a laser one at a time.

Each structure is given as a SMILES string. The list shows a part of the results. A number with no mark means an inactive call.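 Rule for the calls: active = compounds quenching the bead-bound labeled aptamer, with fluorescence dropping by more than 37 kMESF over the dose range; inactive = the rest.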

Regarding `O=C(CCS(=O)(=O)c1ccc(Br)cc1)NCCc1ccc(Cl)cc1`, the change in fluorescence (kMESF span) is 2.5 kMESF.

Turning to `COc1ccc(Cl)cc1NC(=O)CCS(=O)(=O)c1ccc(Br)cc1`, the change in fluorescence (kMESF span) was 1.4 kMESF.
